# Test results taken from article PMC7862700, “An all-to-all approach to the identification of sequence-specific readers for epigenetic DNA modifications on cytosine”.
# Key:
# Assay in all cases: DAPPL (digital affinity profiling via proximity ligation, sequencing); 10 mM Tris-HCl pH 7.5, 50 mM NaCl, 1 mM DTT, 4% glycerol, room temperature, 30 min; GST-TFs on glutathione beads, 16-mer random dsDNA library, 0.1% formaldehyde crosslink after washing; high values mean tight binding
# FEV = biological target: T1, FEV (Homo sapiens, UniProt Q99581 1-238); settings: protein: recombinant; tags: N-terminal GST; dsDNA, one strand shown
# T1 sequence: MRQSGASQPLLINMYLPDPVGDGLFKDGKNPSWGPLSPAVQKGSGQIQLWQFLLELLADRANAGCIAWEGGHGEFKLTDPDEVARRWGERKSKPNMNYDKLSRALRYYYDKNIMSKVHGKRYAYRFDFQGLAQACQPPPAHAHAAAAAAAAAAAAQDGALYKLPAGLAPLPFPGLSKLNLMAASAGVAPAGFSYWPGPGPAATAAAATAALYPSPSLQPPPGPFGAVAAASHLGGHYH
# Procedure, shortened: (§1)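 Human transcription factors fused to GST were expressed in yeast, captured on glutathione beads, given DNA barcodes and pooled with a GST-only negative control. Pools were incubated with 200 nmole of a 16-mer random double-stranded DNA library in Tris/NaCl/DTT/glycerol buffer at room temperature for 30 min. They were then washed, crosslinked with 0.1% formaldehyde, proximity-ligated (BsaI/T4 ligase, 1 h, 37 °C), PCR-amplified and sequenced on an Illumina NextSeq500. Binding signal is each 6-mer's read frequency for a factor divided by its frequency for the GST control.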
# ETV5 = ETV5 (Homo sapiens, UniProt P41161 1-510); settings: protein: recombinant; tags: N-terminal GST; dsDNA, one strand shown
# Procedure, shortened: as §1
# HSF1 = HSF1 (Homo sapiens, UniProt Q00613 1-529); settings: protein: recombinant; tags: N-terminal GST; chain copies: 3; dsDNA, one strand shown
# Procedure, shortened: as §1
# SPIC = biological target: T2, SPIC (Homo sapiens, UniProt Q8N5J4 1-248); settings: protein: recombinant; tags: N-terminal GST; dsDNA, one strand shown
# T2 sequence: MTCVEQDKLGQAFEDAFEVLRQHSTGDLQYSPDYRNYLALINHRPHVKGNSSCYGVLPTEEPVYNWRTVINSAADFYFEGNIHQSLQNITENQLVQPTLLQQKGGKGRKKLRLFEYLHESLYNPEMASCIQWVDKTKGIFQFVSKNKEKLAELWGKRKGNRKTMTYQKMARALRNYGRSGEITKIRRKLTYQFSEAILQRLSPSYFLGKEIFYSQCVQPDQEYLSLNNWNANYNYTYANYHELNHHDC
# Procedure, shortened: as §1
# ELF4 = ELF4 (Homo sapiens, UniProt Q99607 1-663); settings: protein: recombinant; tags: N-terminal GST; dsDNA, one strand shown
# Procedure, shortened: as §1
# ELK4 = biological target: T3, ELK4 (Homo sapiens, UniProt P28324-2 1-405); settings: protein: recombinant; tags: N-terminal GST; dsDNA, one strand shown
# T3 sequence: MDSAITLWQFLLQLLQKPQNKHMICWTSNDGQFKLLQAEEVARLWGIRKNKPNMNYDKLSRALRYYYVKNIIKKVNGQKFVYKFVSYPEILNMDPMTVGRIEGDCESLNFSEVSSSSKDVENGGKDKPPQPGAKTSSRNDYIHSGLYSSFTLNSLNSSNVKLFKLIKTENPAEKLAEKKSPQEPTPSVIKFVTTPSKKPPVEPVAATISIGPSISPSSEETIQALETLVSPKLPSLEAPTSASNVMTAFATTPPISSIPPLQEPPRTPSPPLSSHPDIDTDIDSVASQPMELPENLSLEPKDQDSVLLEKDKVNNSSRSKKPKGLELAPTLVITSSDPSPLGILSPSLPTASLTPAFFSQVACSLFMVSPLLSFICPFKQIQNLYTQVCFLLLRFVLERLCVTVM
# Procedure, shortened: as §1
# ETV2 = biological target: T4, ETV2 (Homo sapiens, UniProt O00321 1-342); settings: protein: recombinant; tags: N-terminal GST; dsDNA, one strand shown
# T4 sequence: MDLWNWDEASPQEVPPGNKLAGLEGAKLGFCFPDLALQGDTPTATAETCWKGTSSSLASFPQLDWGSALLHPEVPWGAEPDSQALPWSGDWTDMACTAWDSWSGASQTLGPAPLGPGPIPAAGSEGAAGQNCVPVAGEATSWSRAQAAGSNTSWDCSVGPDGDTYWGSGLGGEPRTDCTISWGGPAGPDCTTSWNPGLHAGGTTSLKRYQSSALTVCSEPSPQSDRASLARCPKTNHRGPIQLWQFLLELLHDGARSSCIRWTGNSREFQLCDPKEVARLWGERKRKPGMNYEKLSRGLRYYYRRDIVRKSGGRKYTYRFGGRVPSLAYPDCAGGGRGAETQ
# Procedure, shortened: as §1
# ELF3 = biological target: T5, ELF3 (Homo sapiens, UniProt P78545 1-371); settings: protein: recombinant; tags: N-terminal GST; dsDNA, one strand shown
# T5 sequence: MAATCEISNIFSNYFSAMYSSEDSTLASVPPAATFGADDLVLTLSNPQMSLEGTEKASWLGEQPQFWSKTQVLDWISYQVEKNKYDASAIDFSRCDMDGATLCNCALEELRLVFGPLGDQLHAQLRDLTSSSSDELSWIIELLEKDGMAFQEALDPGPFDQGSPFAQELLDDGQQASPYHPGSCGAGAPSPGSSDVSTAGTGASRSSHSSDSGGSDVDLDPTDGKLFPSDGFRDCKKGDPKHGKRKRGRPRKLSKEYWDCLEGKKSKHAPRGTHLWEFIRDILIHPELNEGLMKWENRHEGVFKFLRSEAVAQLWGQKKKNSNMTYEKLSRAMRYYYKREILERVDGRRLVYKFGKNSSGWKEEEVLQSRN
# Procedure, shortened: as §1
# CRX = CRX (Homo sapiens, UniProt O43186 1-299); settings: protein: recombinant; tags: N-terminal GST; dsDNA, one strand shown
# Procedure, shortened: as §1
# ETV1 = ETV1 (Homo sapiens, UniProt P50549 1-477); settings: protein: recombinant; tags: N-terminal GST; dsDNA, one strand shown
# Procedure, shortened: as §1
# ERF = biological target: T6, ERF (Homo sapiens, UniProt P50548 1-548); settings: protein: recombinant; tags: N-terminal GST; dsDNA, one strand shown
# T6 sequence: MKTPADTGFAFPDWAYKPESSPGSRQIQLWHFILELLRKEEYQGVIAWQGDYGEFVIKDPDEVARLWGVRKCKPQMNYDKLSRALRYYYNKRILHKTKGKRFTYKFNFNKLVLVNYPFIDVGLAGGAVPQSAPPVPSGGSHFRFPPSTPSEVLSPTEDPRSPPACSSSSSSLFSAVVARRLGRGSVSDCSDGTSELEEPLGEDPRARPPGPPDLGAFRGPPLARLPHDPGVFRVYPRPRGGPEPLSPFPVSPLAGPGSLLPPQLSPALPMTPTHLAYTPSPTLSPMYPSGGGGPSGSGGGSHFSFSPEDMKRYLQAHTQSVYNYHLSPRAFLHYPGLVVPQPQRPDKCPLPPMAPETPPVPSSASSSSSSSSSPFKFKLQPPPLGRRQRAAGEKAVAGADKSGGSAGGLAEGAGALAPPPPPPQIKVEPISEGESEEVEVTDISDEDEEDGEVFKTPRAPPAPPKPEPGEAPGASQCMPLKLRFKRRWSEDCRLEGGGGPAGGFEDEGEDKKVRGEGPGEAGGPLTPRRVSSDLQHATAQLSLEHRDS
# Procedure, shortened: as §1
# ETV3L = biological target: T7, ETV3L (Homo sapiens, UniProt Q6ZN32 1-361); settings: protein: recombinant; tags: N-terminal GST; dsDNA, one strand shown
# T7 sequence: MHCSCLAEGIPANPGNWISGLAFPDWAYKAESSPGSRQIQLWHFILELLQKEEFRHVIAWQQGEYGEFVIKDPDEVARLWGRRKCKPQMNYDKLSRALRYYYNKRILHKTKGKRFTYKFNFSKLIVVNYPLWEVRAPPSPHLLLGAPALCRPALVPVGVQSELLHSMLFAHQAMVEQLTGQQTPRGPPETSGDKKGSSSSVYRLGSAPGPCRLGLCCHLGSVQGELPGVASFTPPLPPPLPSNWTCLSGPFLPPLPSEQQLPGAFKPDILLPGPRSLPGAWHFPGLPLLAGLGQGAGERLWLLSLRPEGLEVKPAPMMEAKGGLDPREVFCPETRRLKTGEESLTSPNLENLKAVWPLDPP
# Procedure, shortened: as §1
# ETS2 = biological target: T8, ETS2 (Homo sapiens, UniProt P15036 1-469); settings: protein: recombinant; tags: N-terminal GST; dsDNA, one strand shown
# T8 sequence: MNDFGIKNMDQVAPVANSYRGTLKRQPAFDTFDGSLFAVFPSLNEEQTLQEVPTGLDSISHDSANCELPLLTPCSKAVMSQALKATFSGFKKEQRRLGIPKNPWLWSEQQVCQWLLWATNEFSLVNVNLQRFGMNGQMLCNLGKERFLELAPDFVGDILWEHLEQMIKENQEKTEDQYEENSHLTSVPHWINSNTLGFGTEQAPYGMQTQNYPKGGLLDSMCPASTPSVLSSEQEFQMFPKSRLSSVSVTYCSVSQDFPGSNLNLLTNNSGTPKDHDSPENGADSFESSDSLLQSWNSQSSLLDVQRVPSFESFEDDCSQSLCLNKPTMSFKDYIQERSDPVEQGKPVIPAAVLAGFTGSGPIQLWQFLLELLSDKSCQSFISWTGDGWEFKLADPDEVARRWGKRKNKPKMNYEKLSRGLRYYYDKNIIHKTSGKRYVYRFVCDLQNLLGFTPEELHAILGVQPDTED
# Procedure, shortened: as §1
# SPDEF = biological target: T9, SPDEF (Homo sapiens, UniProt O95238 1-335); settings: protein: recombinant; tags: N-terminal GST; dsDNA, one strand shown
# T9 sequence: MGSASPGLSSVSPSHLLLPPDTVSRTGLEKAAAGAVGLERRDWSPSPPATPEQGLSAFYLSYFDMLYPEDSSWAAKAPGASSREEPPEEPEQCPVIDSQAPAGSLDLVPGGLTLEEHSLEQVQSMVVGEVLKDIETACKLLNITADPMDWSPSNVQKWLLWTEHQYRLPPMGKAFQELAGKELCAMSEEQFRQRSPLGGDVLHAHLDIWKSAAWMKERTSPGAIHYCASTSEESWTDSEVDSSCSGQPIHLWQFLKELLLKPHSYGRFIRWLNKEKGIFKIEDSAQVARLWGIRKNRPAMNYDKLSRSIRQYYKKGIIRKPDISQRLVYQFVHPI
# Procedure, shortened: as §1
# ETV7 = biological target: T10, ETV7 (Homo sapiens, UniProt Q9Y603 1-341); settings: protein: recombinant; tags: N-terminal GST; dsDNA, one strand shown
# T10 sequence: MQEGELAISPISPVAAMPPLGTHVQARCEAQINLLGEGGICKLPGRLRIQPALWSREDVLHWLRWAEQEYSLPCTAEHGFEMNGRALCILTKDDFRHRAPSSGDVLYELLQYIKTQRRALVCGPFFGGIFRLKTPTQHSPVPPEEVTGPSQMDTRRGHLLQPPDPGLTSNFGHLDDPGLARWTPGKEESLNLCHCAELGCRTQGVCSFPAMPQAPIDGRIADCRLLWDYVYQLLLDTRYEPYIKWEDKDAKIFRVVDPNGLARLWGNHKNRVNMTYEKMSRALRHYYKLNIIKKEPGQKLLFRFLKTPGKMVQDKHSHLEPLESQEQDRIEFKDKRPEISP
# Procedure, shortened: as §1
# ELF5 = biological target: T11, ELF5 (Homo sapiens, UniProt Q9UKW6-2 1-255); settings: protein: recombinant; tags: N-terminal GST; dsDNA, one strand shown
# T11 sequence: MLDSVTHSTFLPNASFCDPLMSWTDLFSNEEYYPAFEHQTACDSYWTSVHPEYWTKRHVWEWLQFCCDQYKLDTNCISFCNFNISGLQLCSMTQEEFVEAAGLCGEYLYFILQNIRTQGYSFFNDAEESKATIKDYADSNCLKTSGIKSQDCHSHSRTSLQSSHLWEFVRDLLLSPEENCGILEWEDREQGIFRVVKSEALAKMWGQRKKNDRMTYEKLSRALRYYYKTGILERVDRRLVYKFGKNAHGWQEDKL
# Procedure, shortened: as §1
# ETV3 = biological target: T12, ETV3 (Homo sapiens, UniProt P41162-2 1-143); settings: protein: recombinant; tags: N-terminal GST; dsDNA, one strand shown
# T12 sequence: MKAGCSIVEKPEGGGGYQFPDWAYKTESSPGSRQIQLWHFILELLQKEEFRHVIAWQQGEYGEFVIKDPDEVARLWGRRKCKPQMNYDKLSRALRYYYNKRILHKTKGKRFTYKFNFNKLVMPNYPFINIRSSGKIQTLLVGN
# Procedure, shortened: as §1
# ETV6 = ETV6 (Homo sapiens, UniProt P41212 1-452); settings: protein: recombinant; tags: N-terminal GST; dsDNA, one strand shown
# Procedure, shortened: as §1
# Chain of ELF4 (Q99607 whole entry): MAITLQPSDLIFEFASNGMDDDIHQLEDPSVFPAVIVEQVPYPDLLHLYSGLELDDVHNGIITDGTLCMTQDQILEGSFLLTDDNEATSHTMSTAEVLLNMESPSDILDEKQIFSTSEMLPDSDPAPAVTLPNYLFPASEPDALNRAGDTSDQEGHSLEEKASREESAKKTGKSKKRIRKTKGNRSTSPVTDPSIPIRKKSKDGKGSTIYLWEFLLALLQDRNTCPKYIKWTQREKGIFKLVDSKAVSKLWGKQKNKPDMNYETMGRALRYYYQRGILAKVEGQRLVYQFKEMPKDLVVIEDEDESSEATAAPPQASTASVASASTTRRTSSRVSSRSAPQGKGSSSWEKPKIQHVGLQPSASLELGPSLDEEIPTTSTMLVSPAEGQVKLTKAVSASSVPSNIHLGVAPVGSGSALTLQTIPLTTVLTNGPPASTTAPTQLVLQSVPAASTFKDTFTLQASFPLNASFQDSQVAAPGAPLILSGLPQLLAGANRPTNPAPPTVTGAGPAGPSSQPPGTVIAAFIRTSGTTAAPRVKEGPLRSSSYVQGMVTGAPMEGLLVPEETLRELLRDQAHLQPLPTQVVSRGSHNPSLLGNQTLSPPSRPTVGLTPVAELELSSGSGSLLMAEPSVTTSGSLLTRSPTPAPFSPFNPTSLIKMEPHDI
# Chain of ETV1 (P50549 whole entry): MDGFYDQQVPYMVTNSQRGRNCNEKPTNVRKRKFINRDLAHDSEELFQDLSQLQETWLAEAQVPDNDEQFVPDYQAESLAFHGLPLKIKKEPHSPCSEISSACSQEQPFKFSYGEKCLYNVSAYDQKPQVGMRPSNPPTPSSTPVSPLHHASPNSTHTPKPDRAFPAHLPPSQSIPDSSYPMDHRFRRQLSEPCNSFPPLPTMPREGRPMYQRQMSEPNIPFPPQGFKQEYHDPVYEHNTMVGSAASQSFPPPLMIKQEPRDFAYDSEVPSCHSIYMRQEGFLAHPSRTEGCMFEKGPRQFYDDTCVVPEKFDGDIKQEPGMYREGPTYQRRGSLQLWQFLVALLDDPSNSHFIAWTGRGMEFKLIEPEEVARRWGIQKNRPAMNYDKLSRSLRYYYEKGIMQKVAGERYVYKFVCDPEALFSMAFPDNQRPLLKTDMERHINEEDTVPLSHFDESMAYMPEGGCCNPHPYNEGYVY
# Chain of ETV6 (P41212 whole entry): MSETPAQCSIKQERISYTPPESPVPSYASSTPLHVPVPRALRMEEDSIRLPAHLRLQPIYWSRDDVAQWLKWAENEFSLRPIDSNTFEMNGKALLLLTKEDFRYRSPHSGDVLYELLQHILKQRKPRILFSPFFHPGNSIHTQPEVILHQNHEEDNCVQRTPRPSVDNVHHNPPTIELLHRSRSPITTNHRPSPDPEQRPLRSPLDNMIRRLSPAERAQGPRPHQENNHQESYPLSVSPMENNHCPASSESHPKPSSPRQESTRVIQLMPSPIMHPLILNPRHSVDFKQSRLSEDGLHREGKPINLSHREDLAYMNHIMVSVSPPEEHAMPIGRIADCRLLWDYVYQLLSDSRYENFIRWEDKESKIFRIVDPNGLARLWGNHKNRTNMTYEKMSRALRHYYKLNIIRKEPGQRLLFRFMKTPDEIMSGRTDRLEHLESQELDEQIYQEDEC
# Chain of CRX (O43186 whole entry): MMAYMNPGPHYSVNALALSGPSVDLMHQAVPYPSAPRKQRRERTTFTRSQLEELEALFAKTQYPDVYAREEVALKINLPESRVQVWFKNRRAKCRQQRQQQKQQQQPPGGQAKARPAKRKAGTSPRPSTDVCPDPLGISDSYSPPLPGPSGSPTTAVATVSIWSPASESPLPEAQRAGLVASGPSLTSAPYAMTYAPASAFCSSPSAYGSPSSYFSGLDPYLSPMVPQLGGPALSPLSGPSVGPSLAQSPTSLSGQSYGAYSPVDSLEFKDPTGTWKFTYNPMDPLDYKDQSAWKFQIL
# Chain of HSF1 (Q00613 whole entry): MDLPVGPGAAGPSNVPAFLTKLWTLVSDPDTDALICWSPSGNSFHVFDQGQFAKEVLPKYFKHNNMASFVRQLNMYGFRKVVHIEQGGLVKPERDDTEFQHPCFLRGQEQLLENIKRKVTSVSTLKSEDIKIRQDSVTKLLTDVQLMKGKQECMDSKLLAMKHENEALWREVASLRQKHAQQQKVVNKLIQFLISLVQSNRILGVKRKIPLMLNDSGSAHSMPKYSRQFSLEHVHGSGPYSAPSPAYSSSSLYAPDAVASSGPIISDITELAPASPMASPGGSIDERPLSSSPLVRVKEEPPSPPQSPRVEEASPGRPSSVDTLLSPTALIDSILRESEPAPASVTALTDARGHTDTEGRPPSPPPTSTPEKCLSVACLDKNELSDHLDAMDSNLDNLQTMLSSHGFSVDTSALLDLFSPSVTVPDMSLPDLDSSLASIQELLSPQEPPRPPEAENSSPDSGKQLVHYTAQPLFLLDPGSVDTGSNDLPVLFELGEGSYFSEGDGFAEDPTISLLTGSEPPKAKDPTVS
# Chain of ETV5 (P41161 whole entry): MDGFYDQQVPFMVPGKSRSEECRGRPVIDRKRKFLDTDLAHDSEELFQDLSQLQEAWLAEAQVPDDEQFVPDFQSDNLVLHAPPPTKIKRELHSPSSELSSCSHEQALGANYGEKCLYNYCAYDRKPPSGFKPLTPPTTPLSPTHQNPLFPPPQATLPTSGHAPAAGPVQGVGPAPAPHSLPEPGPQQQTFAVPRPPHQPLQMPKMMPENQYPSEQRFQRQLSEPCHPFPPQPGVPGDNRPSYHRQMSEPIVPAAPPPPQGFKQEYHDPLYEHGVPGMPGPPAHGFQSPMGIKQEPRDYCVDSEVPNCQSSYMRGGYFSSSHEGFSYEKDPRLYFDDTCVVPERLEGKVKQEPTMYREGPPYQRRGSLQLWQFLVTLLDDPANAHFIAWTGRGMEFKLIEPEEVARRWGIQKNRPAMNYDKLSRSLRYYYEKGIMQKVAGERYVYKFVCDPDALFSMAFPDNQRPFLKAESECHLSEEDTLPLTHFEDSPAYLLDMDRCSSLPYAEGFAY
sequence,measurement,setting,value
ACTAAT,binding signal,FEV,"1.19 fold enrichment (6-mer frequency, TF over GST control)"
same,binding signal,ETV5,"1.3 fold enrichment (6-mer frequency, TF over GST control)"
same,binding signal,HSF1,"1.81 fold enrichment (6-mer frequency, TF over GST control)"
same,binding signal,SPIC,"1.46 fold enrichment (6-mer frequency, TF over GST control)"
same,binding signal,ELF4,"1.36 fold enrichment (6-mer frequency, TF over GST control)"
same,binding signal,ELK4,"1.24 fold enrichment (6-mer frequency, TF over GST control)"
same,binding signal,ETV2,"1.38 fold enrichment (6-mer frequency, TF over GST control)"
same,binding signal,ELF3,"1.33 fold enrichment (6-mer frequency, TF over GST control)"
same,binding signal,CRX,"2.71 fold enrichment (6-mer frequency, TF over GST control)"
same,binding signal,ETV1,"1.3 fold enrichment (6-mer frequency, TF over GST control)"
same,binding signal,ERF,"1.27 fold enrichment (6-mer frequency, TF over GST control)"
same,binding signal,ETV3L,"1.24 fold enrichment (6-mer frequency, TF over GST control)"
same,binding signal,ETS2,"1.28 fold enrichment (6-mer frequency, TF over GST control)"
same,binding signal,SPDEF,"1.21 fold enrichment (6-mer frequency, TF over GST control)"
same,binding signal,ETV7,"1.45 fold enrichment (6-mer frequency, TF over GST control)"
same,binding signal,ELF5,"1.27 fold enrichment (6-mer frequency, TF over GST control)"
same,binding signal,ETV3,"1.12 fold enrichment (6-mer frequency, TF over GST control)"
same,binding signal,ETV6,"1.31 fold enrichment (6-mer frequency, TF over GST control)"
